# In PubChem BioAssay (NCI):
# About 83,000 compounds went through this panel and 20% of them were active in at least one assay; those are over-represented in the sample as a whole.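 Interpretation: 100, growth as untreated; towards 0, rising growth inhibition; 0, no net growth; 0 to -100, cell death. Compounds scoring below 10 were considered active.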 Values without a mark were called inactive. The source made the active and inactive calls.
# Tests used:
# Assay in all cases: NCI-60 one-dose screen, 48 h (100 = growth as untreated, 0 = no growth, -100 = all killed)
# Settings in all cases: 10 µM unless noted
# HT29 colon = tested on: HT29 colon
# SNB-75 CNS = tested on: SNB-75 CNS
# SNB-19 CNS = tested on: SNB-19 CNS
# U251 CNS = tested on: U251 CNS
# PC-3 prostate = tested on: PC-3 prostate
# SK-MEL-5 melanoma = tested on: SK-MEL-5 melanoma
# UACC-62 melanoma = tested on: UACC-62 melanoma
# LOX IMVI melanoma = tested on: LOX IMVI melanoma
# SK-MEL-28 melanoma = tested on: SK-MEL-28 melanoma
# EKVX NSCLC = tested on: EKVX NSCLC
# SN12C renal = tested on: SN12C renal
# UO-31 renal = tested on: UO-31 renal
# TK-10 renal = tested on: TK-10 renal
# ACHN renal = tested on: ACHN renal
# CAKI-1 renal = tested on: CAKI-1 renal
# A498 renal = tested on: A498 renal
# CCRF-CEM leukemia = tested on: CCRF-CEM leukemia
# MOLT-4 leukemia = tested on: MOLT-4 leukemia
# SK-MEL-2 melanoma = tested on: SK-MEL-2 melanoma
# SR leukemia = tested on: SR leukemia
Compound,growth (HT29 colon),growth (SNB-75 CNS),growth (SNB-19 CNS),growth (U251 CNS),growth (PC-3 prostate),growth (SK-MEL-5 melanoma),growth (UACC-62 melanoma),growth (LOX IMVI melanoma),growth (SK-MEL-28 melanoma),growth (EKVX NSCLC),growth (SN12C renal),growth (UO-31 renal),growth (TK-10 renal),growth (ACHN renal),growth (CAKI-1 renal),growth (A498 renal),growth (CCRF-CEM leukemia),growth (MOLT-4 leukemia),growth (SK-MEL-2 melanoma),growth (SR leukemia)
COc1cc(OC)c2sc(-c3ccc(-n4cncc4-c4ccc(N)cc4)cc3)nc2c1,62.6%,86.1%,71.2%,59.3%,67.7%,56.6%,96.6%,62.7%,97.5%,70.3%,76.1%,49.2%,70%,79.7%,76.4%,-3.9% (active),60.5%,46.9%,–,–
O=c1[nH]c(=O)n(C2CC(O)C(CO)O2)cc1C(F)(F)F (centres undefined),68.7%,57.6%,55.6%,42%,74.8%,29.8%,29.6%,18.3%,75.2%,–,28.6%,23.5%,64.8%,24.6%,66.2%,42.3%,-30.2% (active),31.8%,-17.8% (active),-24.8% (active)
CN(C(=O)c1ccccc1)N(C)C(=O)c1ccccc1,93.4%,105%,101%,108%,91.6%,108%,102%,106%,110%,–,105%,93.2%,105%,106%,–,100%,–,88.6%,106%,92.8%
O=C1/C(=C/c2ccc([N+](=O)[O-])o2)Oc2ccc(Cl)cc21,-15.3% (active),66.5%,91.9%,50.2%,-5.46% (active),18.4%,-89% (active),-61.8% (active),11.2%,–,-41.6% (active),-86.1% (active),-59.8% (active),-61% (active),3.65% (active),108%,-23.4% (active),-12.4% (active),-45.6% (active),5.52% (active)
O=C1Nc2ccccc2C12Nc1cc(Cl)ccc1S2 (centres undefined),95.4%,59.8%,94%,98.5%,44.5%,81.7%,80.9%,86.3%,138%,–,94.7%,69.6%,141%,99.6%,70.7%,107%,–,60.1%,130%,–
c1cnc2n[nH]c(Nc3ncnc4c3sc3ncccc34)c2c1,95.4%,84%,101%,97.1%,104%,102%,87.1%,85.6%,99%,–,99.7%,98.5%,103%,97.8%,104%,91.3%,88.6%,97.9%,103%,101%
